# Test results as given in PubChem BioAssay (NCATS).
# A number with no mark means an inactive call. Results filed as inconclusive are left out. Entries that show only a call come without a potency. The source made the active and inactive calls. Unless noted, calls follow the shape of the dose curve; as a rule, active = well fitted curve in the direction sought with a large enough effect; inconclusive = small, poorly fitted or top-dose-only effect, or another doubt; inactive = no such curve, though single readings can be large; an effect the other way counts as inactive or inconclusive.
# How the values were obtained:
# Es-2 = assay: Primary qHTS to identify gynecologic anti-cancer compounds using libraries of approved drugs and bioactive compounds (AID 1345084); details: Gynecologic cancer cell panel viability, ATPlite luminescence, 48 h; series mostly up to 57.5 µM; also: nearly all actives have a fitted effect of over 55% in size; also: potency is read from the fitted curve at half-maximal effect
# Summary of the method: (§1)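 Five-concentration response, 48 h; readout is ATP-driven luciferase luminescence.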
# HeLa = assay: as above; details: Gynecologic cancer cell panel viability, ATPlite luminescence, 48 h; series mostly up to 57.5 µM
# Summary of the method: as §1
# Hek293T = assay: as above; details: Gynecologic cancer cell panel viability, ATPlite luminescence, 48 h, control line for the selectivity index; series mostly up to 57.5 µM
# Summary of the method: as §1
# JEG-3 = assay: as above; details: Gynecologic cancer cell panel viability, ATPlite luminescence, 48 h; series mostly up to 57.5 µM
# Summary of the method: as §1
# OV90 = assay: as above; details: Gynecologic cancer cell panel viability, ATPlite luminescence, 48 h; series mostly up to 57.5 µM
# Summary of the method: as §1
# PA-1 = assay: as above; details: Gynecologic cancer cell panel viability, ATPlite luminescence, 48 h; series mostly up to 57.5 µM
# Summary of the method: as §1
# Tov-21-G = assay: as above; details: Gynecologic cancer cell panel viability, ATPlite luminescence, 48 h; series mostly up to 57.5 µM
# Summary of the method: as §1
# Tov112D = assay: as above; details: Gynecologic cancer cell panel viability, ATPlite luminescence, 48 h; series mostly up to 57.5 µM
# Summary of the method: as §1
# astro = assay: Drug repurposing screens with cells derived from glioblastoma tumor samples (AID 1345199); details: viability, ATP luminescence, 48 h; series mostly up to 45.9 µM; also: nearly all actives have a fitted effect of over 40% in size; also: potency is read from the fitted curve at half-maximal effect
# Summary of the method: (§2)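 Primary testing used CD133+ neurospheres from four GBM patients, seven concentrations, 48 h exposure and ATP-based viability; confirmation added three slower-growing patient lines.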
# [1] = qHTS assay to identify inhibitors of the type 1 interferon - major histocompatibility complex class I in skeletal muscle: Counter screen cell viability and HiBit confirmation (AID 1347412); details: iHSKM muscle cells + IFN-b, HiBiT or CellTiter-Glo, 24 h; Potency: HiBiT; Viability, at 45.9 µM (top of the series); also: nearly all actives have a fitted effect of over 60% in size
# Summary of the method: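 HLA-B*08:01–HiBiT knock-in immortalized human myoblasts (C25cl48) stimulated with 4.0 ng/ml human IFN-beta and dosed with compound in a 12-point 1:3 titration (top final 46 uM). After 24 hrs at 37 C, HiBiT lytic luminescence or CellTiter Glo ATP read out.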
# SKOV3 = assay: Primary qHTS to identify gynecologic anti-cancer compounds using libraries of approved drugs and bioactive compounds (AID 1345084); details: Gynecologic cancer cell panel viability, ATPlite luminescence, 48 h; series mostly up to 57.5 µM; also: nearly all actives have a fitted effect of over 55% in size; also: potency is read from the fitted curve at half-maximal effect
# Summary of the method: as §1
# [2] = Drug repurposing screens with cells derived from glioblastoma tumor samples (AID 1345199); details: GBM patient neurospheres viability, ATP luminescence, 48 h; for activity, negative = cell killing: at 45.9 µM (top of the series); also: potency is read from the fitted curve at half-maximal effect; as to all read-outs here: nearly all actives have a fitted effect of over 40% in size
# Summary of the method: as §2
# [3] = target: Nuclear receptor subfamily 1 group I member 2 (Rattus norvegicus) (UniProt Q9R1A7); assay: qHTS assay for small molecule activators of the rat pregnane X receptor (rPXR) signaling pathway (AID 651751; call rule not given here); details: rPXR reporter cells, luciferase (One-Glo), 24 h
# Chain of Nuclear receptor subfamily 1 group I member 2 (Rattus norvegicus) (Q9R1A7 whole entry, looked up): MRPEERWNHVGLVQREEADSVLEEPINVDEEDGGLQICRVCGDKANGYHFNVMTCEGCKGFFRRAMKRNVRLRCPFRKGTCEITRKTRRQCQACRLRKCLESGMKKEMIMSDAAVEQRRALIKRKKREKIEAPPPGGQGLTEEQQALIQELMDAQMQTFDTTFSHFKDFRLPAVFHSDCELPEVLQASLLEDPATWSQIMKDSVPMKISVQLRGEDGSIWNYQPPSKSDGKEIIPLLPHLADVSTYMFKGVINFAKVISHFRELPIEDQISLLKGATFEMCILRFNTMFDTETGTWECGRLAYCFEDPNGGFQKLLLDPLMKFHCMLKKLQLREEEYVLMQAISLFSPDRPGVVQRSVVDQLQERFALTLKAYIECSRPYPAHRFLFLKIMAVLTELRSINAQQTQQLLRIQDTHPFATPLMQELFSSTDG
# [4] = qHTS assay for small molecule activators of the human pregnane X receptor (PXR) signaling pathway (AID 720659; call rule not given here)
structure (smiles),measurement,setting,value
FC(F)(F)c1cccc(C2=CCN(CCc3ccc4ccccc4c3)CC2)c1,Potency,Es-2,inactive
same,Potency,HeLa,inactive
same,Potency,Hek293T,inactive
same,Potency,JEG-3,inactive
same,Potency,OV90,inactive
same,Potency,PA-1,inactive
same,Potency,Tov-21-G,inactive
same,Potency,Tov112D,inactive
same,Potency,astro,inactive
Cc1sc2c(c1C)C(c1ccc(Cl)cc1)=N[C@@H](CC(=O)OC(C)(C)C)c1nnc(C)n1-2,Potency,[1],inactive
Fc1ccc(C(OCCN2CCN(CCCc3ccccc3)CC2)c2ccc(F)cc2)cc1,Potency,JEG-3,inactive
same,Potency,OV90,22.4 µM (active)
same,Potency,astro,22.4 µM (active)
CN1C[C@H](CNC(=O)OCc2ccccc2)C[C@@H]2c3cccc4c3c(cn4C)C[C@H]21,Potency,Es-2,inactive
same,Potency,HeLa,inactive
same,Potency,Hek293T,inactive
same,Potency,OV90,inactive
same,Potency,PA-1,inactive
same,Potency,Tov-21-G,inactive
same,Potency,Tov112D,inactive
same,Potency,astro,inactive
COc1ccc(Cc2nccc3cc(OC)c(OC)cc23)cc1OC,Potency,OV90,11.2 µM (active)
same,Potency,SKOV3,25.1 µM (active)
same,Potency,Tov-21-G,inactive
same,Potency,Tov112D,inactive
same,Potency,astro,10 µM (active)
O=C(O)c1ccc2[nH]cc(CCCCN3CC=C(c4ccccc4)CC3)c2c1,Potency,Es-2,inactive
same,Potency,HeLa,inactive
same,Potency,Hek293T,inactive
same,Potency,OV90,inactive
same,Potency,PA-1,inactive
same,Potency,SKOV3,inactive
same,Potency,Tov-21-G,inactive
same,Potency,Tov112D,inactive
same,"activity, negative = cell killing",[2]; tumour line B,-0.385%
same,"activity, negative = cell killing",[2]; tumour line D,-15.3%
same,Potency,astro,inactive
CO[C@]12CC[C@@]3(C[C@@H]1[C@](C)(O)C(C)(C)C)[C@@H]1Cc4ccc(O)c5c4[C@@]3(CCN1CC1CC1)[C@H]2O5,Potency,astro,31.6 µM (active)
CC(C)=CCOc1c2occc2cc2ccc(=O)oc12,Potency,Es-2,inactive
same,Potency,Hek293T,inactive
same,Potency,OV90,inactive
same,Potency,PA-1,inactive
same,Potency,Tov-21-G,inactive
same,Potency,Tov112D,inactive
same,"activity, negative = cell killing",[2]; tumour line B,-6.14%
same,"activity, negative = cell killing",[2]; tumour line D,-22.8%
same,Potency,[2]; tumour line A,17.8 µM (active)
same,Potency,astro,inactive
O=c1oc2ccccc2c(O)c1C(CC(O)c1ccc(-c2ccc(Br)cc2)cc1)c1ccccc1 (configuration not stated),Potency,Es-2,inactive
same,Potency,HeLa,inactive
same,Potency,Hek293T,inactive
same,Potency,OV90,inactive
same,Potency,PA-1,inactive
same,Potency,SKOV3,inactive
same,Potency,Tov-21-G,inactive
same,Potency,Tov112D,inactive
same,"activity, negative = cell killing",[2]; tumour line B,-19.7%
same,max response,[3],-13.3%
same,outcome,[4],inactive
COc1ccc2c(c1OC)CN1CCc3cc4c(cc3C1C2)OCO4 (configuration not stated),Potency,Es-2,inactive
same,Potency,HeLa,inactive
same,Potency,JEG-3,inactive
same,Potency,SKOV3,inactive
same,Potency,Tov-21-G,inactive
same,Potency,Tov112D,inactive
C=C(C)[C@H]1Cc2c(ccc3c2O[C@@H]2COc4cc(OC)c(OC)cc4[C@@H]2C3=O)O1,Potency,Hek293T,0.891 µM (active)
same,Potency,PA-1,1.26 µM (active)
same,Potency,SKOV3,0.282 µM (active)
same,Potency,Tov-21-G,3.98 µM (active)
same,Potency,Tov112D,1.78 µM (active)
same,Potency,astro,0.562 µM (active)
same,max response,[3],-14.4%
